This is part of a sample that, as a whole, favours compounds with a hit. Of some 79,000 tested, about 15% had one in any assay. Active and inactive are the calls of the source. Rule as the data show it: active = growth inhibition above about 70%; inactive = the rest.
How the values were obtained:
[1] = NCI Yeast Anticancer Drug Screen. Data for the wt1 strain (AID 149);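 also: 0% = growth of vehicle-treated wt1 cultures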; settings: S. cerevisiae wt1 strain (SPY 50644) growth inhibition, active compounds read high
Procedure, shortened: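 Compounds are added to wt1 yeast cultures. Growth is then measured. Inhibition is expressed relative to vehicle-treated controls.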

[2] = NCI Yeast Anticancer Drug Screen. Data for the rad50EPP+ strain (AID 151);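 also: 0% = growth of vehicle-treated control cultures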; settings: S. cerevisiae rad50 mutant strain, active compounds read high
Procedure, shortened: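 Yeast strain carrying rad50 alteration (rad50EPP+) exposed to compounds; growth inhibition measured relative to vehicle-treated controls.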

[3] = NCI Yeast Anticancer Drug Screen. Data for the mgt1 strain (AID 153); settings: S. cerevisiae mgt1 mutant growth inhibition, active compounds read high
Procedure, shortened: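 Yeast mgt1 strain (DNA repair/cell-cycle alteration panel) exposed to compounds; growth inhibition measured relative to vehicle-treated controls.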

[4] = NCI Yeast Anticancer Drug Screen. Data for the rad50 strain (AID 155);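 also: 0% = growth of vehicle-only cultures of the same strain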; settings: S. cerevisiae rad50 strain growth inhibition, active compounds read high
Procedure, shortened: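 Inhibition values express reduced yeast growth in compound-treated cultures relative to vehicle-treated controls.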

[5] = NCI Yeast Anticancer Drug Screen. Data for the mec2-1 strain (AID 157); settings: S. cerevisiae mec2-1 strain, active compounds read high
Procedure, shortened: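 mec2-1 yeast strain, carrying an alteration in DNA damage repair or cell cycle control, was exposed to compounds; growth inhibition was measured relative to vehicle-treated controls.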

[6] = NCI Yeast Anticancer Drug Screen. Data for the rad14 strain (AID 159);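 also: 0% = growth of vehicle-treated control cultures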; settings: S. cerevisiae rad14 strain growth inhibition, active compounds read high
Procedure, shortened: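 A mutant yeast strain defective in DNA damage repair is treated with compound; inhibition of its growth is scored against untreated, vehicle-exposed cultures.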

[7] = NCI Yeast Anticancer Drug Screen. Data for the sgs1 mgt1 strain (AID 161);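 also: 0% = growth of cultures given vehicle only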; settings: S. cerevisiae sgs1 mgt1 strain, active compounds read high
Procedure, shortened: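 Growth of a repair-deficient yeast mutant was monitored after compound treatment and expressed as inhibition relative to vehicle-treated cultures.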

[8] = NCI Yeast Anticancer Drug Screen. Data for the CLN2oe strain (AID 163);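 also: 0% = growth of vehicle-only control cultures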; settings: S. cerevisiae CLN2oe strain, active compounds read high
Procedure, shortened: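 Yeast cells carrying a defined cell-cycle control alteration were exposed to test compounds. Growth inhibition was scored against vehicle-treated control cultures.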

[9] = NCI Yeast Anticancer Drug Screen. Data for the cln2 rad14 strain (AID 165);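 also: 0% = growth equal to vehicle treated cultures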; settings: S. cerevisiae cln2 rad14 strain, active compounds read high
Procedure, shortened: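 Yeast carrying cln2 and rad14 alterations (cell cycle control and DNA damage repair) were exposed to compounds. Growth inhibition was measured against vehicle-treated controls.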

[10] = NCI Yeast Anticancer Drug Screen. Data for the bub3 strain (AID 167); settings: S. cerevisiae bub3 mutant strain, active compounds read high
Procedure, shortened: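 Steps: expose the mutant yeast strain to compound; grow alongside vehicle-treated cultures; measure growth; express inhibition against the vehicle cultures.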

[11] = NCI Yeast Anticancer Drug Screen. Data for the wt2 strain (AID 169);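 also: 0% = growth of vehicle-treated yeast cultures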; settings: S. cerevisiae wt2 strain growth inhibition, active compounds read high
Procedure, shortened: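 Yeast cells were exposed to test compounds, and growth inhibition was measured relative to vehicle-treated controls.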

[12] = NCI Yeast Anticancer Drug Screen. Data for the mlh1 strain (AID 171);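 also: 0% = growth of vehicle-treated control cultures of the same strain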; settings: S. cerevisiae mlh1 strain growth inhibition, active compounds read high
Procedure, shortened: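 Yeast carrying a defined genetic alteration in DNA damage repair or cell cycle control were exposed to test compounds. Growth inhibition was measured relative to vehicle-treated controls.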

[13] = NCI Yeast Anticancer Drug Screen. Data for the sgs1 strain (AID 173);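 also: 0% = growth of vehicle-only control cultures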; settings: S. cerevisiae sgs1 mutant, active compounds read high
Procedure, shortened: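 Yeast mutant strains carrying defined defects in DNA damage repair or cell cycle control were exposed to test compounds. Growth inhibition was scored against vehicle-treated controls.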

[14] = NCI Yeast Anticancer Drug Screen. Data for the mlh1 rad18 strain (AID 175); settings: S. cerevisiae mlh1 rad18 strain growth inhibition, active compounds read high
Procedure, shortened: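 Growth inhibition of the yeast strain was measured after compound exposure and expressed relative to vehicle-treated controls. The strain carries defined defects in DNA damage repair.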

[15] = NCI Yeast Anticancer Drug Screen. Data for the rad18 strain (AID 177); settings: S. cerevisiae rad18 mutant growth inhibition, active compounds read high
Procedure, shortened: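 Yeast carrying a defined DNA damage repair alteration were exposed to compounds. Growth inhibition was expressed relative to vehicle-treated controls.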

[16] = NCI Yeast Anticancer Drug Screen. Data for the rad52 strain (AID 147);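 also: 0% = growth of vehicle-treated control cultures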; settings: S. cerevisiae rad52 mutant growth inhibition, active compounds read high
Procedure, shortened: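 Yeast strain carrying a DNA damage repair alteration was exposed to test compounds. Growth inhibition was measured relative to vehicle-treated controls.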

[17] = at 5.0 µM (retest, dose inferred, filed as 0.5)
[18] = at 50.0 µM (retest, dose inferred, filed as 5.0)

Measured: growth inhibition

COc1cc(C2c3cc4c(cc3OC(Nc3ccccc3)C2C)OCO4)cc(OC)c1O (stereo unspecified)
inactive: [1]; at 1.2 µM 1% | [1]; at 3.7 µM -1% | [1]; at 11.0 µM 2% | [1]; at 33.0 µM 0% | [1]; at 100.0 µM 30% | [2]; at 1.2 µM -1% | [2]; at 3.7 µM -3% | [2]; at 11.0 µM 1% | [2]; at 33.0 µM 1% | [2]; at 100.0 µM 0% | [3]; at 1.2 µM -1% | [3]; at 3.7 µM -3% | [3]; at 11.0 µM -3% | [3]; at 33.0 µM 15% | [3]; at 100.0 µM 38% | [4]; at 1.2 µM 2% | [4]; at 3.7 µM 2% | [4]; [17] -3% | [4]; at 11.0 µM 2% | [4]; at 33.0 µM 2% | [4]; [18] 64% | [5]; at 1.2 µM 0% | [5]; at 3.7 µM 1% | [5]; [17] -5% | [5]; at 11.0 µM 1% | [5]; at 33.0 µM 1% | [5]; at 50.0 µM 36.1% | [5]; at 100.0 µM 67% | [6]; at 1.2 µM 1% | [6]; at 3.7 µM 1% | [6]; at 11.0 µM 4% | [6]; at 33.0 µM 5% | [6]; at 100.0 µM 51% | [7]; [17] -3% | [7]; [18] 6% | [7]; at 50.0 µM 58.7% | [8]; at 1.2 µM 1% | [8]; at 3.7 µM 0% | [8]; at 11.0 µM 1% | [8]; at 33.0 µM 0% | [8]; at 100.0 µM 39% | [9]; [17] 3% | [9]; [18] 52% | [9]; at 50.0 µM 6.9% | [10]; at 1.2 µM -1% | [10]; at 3.7 µM -5% | [10]; [17] 11% | [10]; at 11.0 µM -1% | [10]; at 33.0 µM 0% | [10]; [18] 51% | [10]; at 50.0 µM 43.8% | [10]; at 100.0 µM 41% | [11]; at 1.2 µM -1% | [11]; at 3.7 µM -2% | [11]; at 11.0 µM -1% | [11]; at 33.0 µM 0% | [11]; at 100.0 µM 68% | [12]; at 1.2 µM -3% | [12]; at 3.7 µM -1% | [12]; at 11.0 µM 0% | [12]; at 33.0 µM -3% | [12]; at 100.0 µM 61% | [13]; at 1.2 µM -1% | [13]; at 3.7 µM 0% | [13]; at 11.0 µM 0% | [13]; at 33.0 µM 2% | [13]; at 100.0 µM 65% | [14]; [17] -1% | [15]; at 1.2 µM 0% | [15]; at 3.7 µM -1% | [15]; at 11.0 µM -7% | [15]; at 33.0 µM 1%
active: [4]; at 50.0 µM 77% | [4]; at 100.0 µM 86% | [5]; [18] 78% | [14]; [18] 99% | [14]; at 50.0 µM 92.5% | [15]; at 100.0 µM 92%

O=C1C2CC[C@@H]3C(=O)C(Cl)(Cl)[C@@H]3CCC2C1(Cl)Cl (stereo partly specified)
inactive: [16]; at 1.2 µM 12% | [16]; at 3.7 µM 25% | [16]; at 11.0 µM 46% | [16]; at 33.0 µM 69% | [2]; at 1.2 µM 8% | [2]; at 3.7 µM 15% | [2]; at 11.0 µM 37% | [2]; at 33.0 µM 56% | [2]; at 100.0 µM 50% | [4]; at 1.2 µM 5% | [4]; at 3.7 µM 12% | [4]; [17] 19% | [4]; at 11.0 µM -2% | [4]; at 33.0 µM 33% | [4]; at 100.0 µM 37% | [5]; at 1.2 µM 2% | [5]; at 3.7 µM 6% | [5]; [17] -2% | [5]; at 11.0 µM 11% | [5]; at 33.0 µM 21% | [5]; [18] 49% | [5]; at 100.0 µM 24% | [6]; at 1.2 µM 0% | [6]; at 3.7 µM 3% | [6]; at 11.0 µM 6% | [6]; at 33.0 µM 13% | [6]; at 100.0 µM 22% | [7]; [17] 18% | [7]; [18] 67% | [8]; at 1.2 µM 3% | [8]; at 3.7 µM 0% | [8]; at 11.0 µM 5% | [8]; at 33.0 µM 10% | [8]; at 100.0 µM 20% | [9]; [17] 2% | [9]; [18] 22% | [10]; at 1.2 µM 1% | [10]; at 3.7 µM 2% | [10]; [17] -30% | [10]; at 11.0 µM 12% | [10]; at 33.0 µM 10% | [10]; [18] 10% | [10]; at 100.0 µM 11% | [11]; at 1.2 µM 1% | [11]; at 3.7 µM 3% | [11]; at 11.0 µM 7% | [11]; at 33.0 µM 10% | [11]; at 100.0 µM 14% | [12]; at 1.2 µM 1% | [12]; at 3.7 µM 1% | [12]; at 11.0 µM 4% | [12]; at 33.0 µM 10% | [12]; at 100.0 µM 9% | [13]; at 1.2 µM -21% | [13]; at 3.7 µM 20% | [13]; at 11.0 µM 33% | [13]; at 33.0 µM 51% | [13]; at 100.0 µM 53% | [14]; [17] 31% | [15]; at 1.2 µM 59%
active: [16]; at 100.0 µM 76% | [4]; [18] 70% | [4]; at 50.0 µM 83.3% | [5]; at 50.0 µM 81.9% | [7]; at 50.0 µM 84.6% | [9]; at 50.0 µM 78.8% | [10]; at 50.0 µM 70.8% | [14]; [18] 88% | [14]; at 50.0 µM 79.2% | [15]; at 3.7 µM 85% | [15]; at 11.0 µM 94% | [15]; at 33.0 µM 95% | [15]; at 100.0 µM 96%

Reference: PubChem BioAssay (NCI)
